Test results as given in ChEMBL document CHEMBL3988442, “University of Dundee, Small-Polar-MMV Screening Library” (2021).

These molecules were tested against AMP-activated protein kinase, AMPK (Homo sapiens) (UniProt P54646+O43741+P54619+Q9UGJ0+Q9Y478+Q13131+Q9UGI9) (assay: AMP-dependent Kinase enzyme assay. An in vitro enzyme assay that detects ADP turnover that is directly proportional to AMPK activity. This uses naive AMPK that is activated during the assay with MK-8722). Conditions: 30 µM.
Assay type: functional
Set-up: scale not given: direction of the effect not stated beside the values

First: CC(C)[C@@H]1CN(C(=O)C2(c3ccccc3)CCN(C)CC2)C[C@H]1N(C)C
Second: CSc1ccccc1C(=O)C1CCCN(Cc2cc(C(C)C)[nH]n2)C1 (stereo not given)
The Percent Effect of the first is lower: -5.45% for the first, 6.61% for the second.

Going from `O=C(N[C@H]1COC[C@@H]1N1CCCC1)c1csc(-c2cccs2)n1` to `O=C(N[C@H]1CN2CCC1CC2)c1cc(Cn2cnc3ccccc32)[nH]n1`, the Percent Effect falls from 2.31% to -6.79%.

Compared with `Cc1[nH]c(=O)[nH]c(=O)c1CC(=O)N1CCCN(CC2CC2)C(C(C)C)C1` (stereo not given), `Cc1nc(C)c(CC(=O)N2CCCN(CC3CC3)C(C(C)C)C2)c(=O)[nH]1` (stereo not given) is lower in Percent Effect: 3.13% for the first, -7.23% for the second.

Compared with `COc1ccc(CC(C)Nc2cccc(F)c2)cc1` (stereo not given), `CC(Cc1cccc(F)c1)NCc1cnc(N2CCN(C)CC2)nc1` (stereo not given) is higher in Percent Effect: 4.95% for the first, 8.49% for the second.

Compared with `O=C(c1ccnc(-n2cnnc2)c1)N1CCCC2(CCNC2)C1` (stereo not given), `CC(C)c1cc(N2CCC3(CC2)CN(C)CCN3C)ncn1` is lower in Percent Effect: -3.71% for the first, -4.27% for the second.

First: CCN1CCN(C(=O)COc2ccc(CN(C)S(C)(=O)=O)cc2)CC1
Second: CS(=O)(=O)c1ccc(CC(=O)N2CCN3CCNC(=O)C3C2)cc1 (stereo not given)
The Percent Effect of the first is higher: -0.955% for the first, -2.22% for the second.

First: O=C(N1CCCC1)N1C[C@H]2CC[C@@H]1CN(Cc1ccncc1)C2
Second: COC(=O)N1C[C@H]2CC[C@@H]1CN(Cc1ccncc1)C2
The Percent Effect of the first is higher: 2.18% for the first, 0.146% for the second.

First: c1cnc(N2C[C@@H]3CC[C@H](C2)N(Cc2ccsc2)C3)nc1
Second: CSc1ccccc1C(=O)C1CCCN(Cc2ccccn2)C1 (stereo not given)
The Percent Effect of the first is lower: 8.4% for the first, 18.7% for the second.

First: CC(=O)Nc1ccc(-c2ccccc2CCN)cc1
Second: CC(C)NC(=O)[C@H]1CN(Cc2ccccc2)C[C@@H]1C(=O)c1ccccc1
The Percent Effect of the first is lower: 3.13% for the first, 7.87% for the second.

Compared with `Cn1cc(C2=CCN(CCC(=O)NCc3ccc(Cl)cc3)CC2)cn1`, `COc1ccc(NC(=O)CCN2CC=C(c3cnn(C)c3)CC2)cc1Cl` is higher in Percent Effect: 6.44% for the first, 12.5% for the second.

First: O=C(C1CC1)N1CCc2c(ncnc2N2CCN3CCCC3C2)C1 (stereo not given)
Second: O=C(NCCc1c[nH]cn1)c1ccccc1C1CCNC1 (stereo not given)
The Percent Effect of the first is lower: -5.38% for the first, -4.12% for the second.

Going from `CCc1ccc2ncn(Cc3ncc[nH]3)c(=O)c2c1` to `O=C(O)[C@H]1CN(Cc2ccccc2)C[C@@H]1C(=O)c1ccccc1`, the Percent Effect rises from 0.257% to 12.8%.

The molecules below were run against T1, Arginase-2, mitochondrial (Homo sapiens) (UniProt P78540) (assay: in vitro enzyme assay to detect the production of urea directly proportional to the activity of Arginase II). Conditions: 30 µM.
T1 sequence (whole entry): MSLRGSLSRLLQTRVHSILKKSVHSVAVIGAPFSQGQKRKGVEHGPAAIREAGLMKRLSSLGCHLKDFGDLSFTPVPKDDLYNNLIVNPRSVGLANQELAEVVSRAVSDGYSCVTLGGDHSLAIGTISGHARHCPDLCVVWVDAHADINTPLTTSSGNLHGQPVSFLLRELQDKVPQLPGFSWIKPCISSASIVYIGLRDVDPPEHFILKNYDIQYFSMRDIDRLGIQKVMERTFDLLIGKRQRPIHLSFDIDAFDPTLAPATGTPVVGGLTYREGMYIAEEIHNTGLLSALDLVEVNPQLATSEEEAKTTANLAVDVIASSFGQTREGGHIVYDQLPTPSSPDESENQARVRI
Assay type: functional
Set-up: scale not given: direction of the effect not stated beside the values

First: CN(Cc1ccco1)[C@@H]1CN(Cc2cccnc2)[C@@H]2CCCO[C@H]12
Second: CN(Cc1cncnc1)[C@H]1CN(Cc2ccco2)[C@@H]2CCCO[C@@H]21
The Percent Effect of the first is lower: 2.7% for the first, 4.87% for the second.

First: O=C1CSC(c2ccc(Cl)cc2Cl)c2c(n(C3CCOCC3)[nH]c2=O)N1 (stereo not given)
Second: O=C1CSC(c2ccc(F)c(Cl)c2)c2c(n(C3CCOCC3)[nH]c2=O)N1 (stereo not given)
The Percent Effect of the first is higher: 8.11% for the first, -0.54% for the second.

Compared with `O=C1CSC(c2ccsc2)c2c(n(C3CCCC3)[nH]c2=O)N1` (stereo not given), `O=C1CSC(c2ccc(O)cc2)c2c(n(C3CCOCC3)[nH]c2=O)N1` (stereo not given) is higher in Percent Effect: 4.87% for the first, 11.3% for the second.

Going from `Cc1nc(NCC2CC2)nc2c1COCC21CCNC1` (stereo not given) to `Cn1cc(C2SCC(=O)Nc3c2c(=O)[nH]n3C2CCOCC2)cn1` (stereo not given), the Percent Effect falls from 8.11% to 0.54%.

Compared with `O=C1CSC(c2cccnc2)c2c(n(C3CCOCC3)[nH]c2=O)N1` (stereo not given), `O=C1CSC(c2ccncc2)c2c(n(C3CCOCC3)[nH]c2=O)N1` (stereo not given) is higher in Percent Effect: 7.03% for the first, 9.19% for the second.

Going from `c1ccc(O[C@H]2CO[C@@]3(CCCN(Cc4nccs4)C3)C2)nc1` to `c1ccc(O[C@@H]2CO[C@@]3(CCCN(CC4CCOCC4)C3)C2)nc1`, the Percent Effect rises from -0.54% to 8.11%.

First: O=C1CSC(c2ccccc2)c2c(n(C3CCOCC3)[nH]c2=O)N1 (stereo not given)
Second: CSc1ccc(C2SCC(=O)Nc3c2c(=O)[nH]n3C2CCOCC2)cc1 (stereo not given)
The Percent Effect of the first is lower: 5.95% for the first, 8.11% for the second.

First: c1ccc(CN2CCC3(CC2)CCN(Cc2cccnc2)C3)nc1
Second: O=C(NCc1ccccn1)[C@]12COC[C@H]1CN(Cc1ccsc1)C2
The Percent Effect of the first is higher: 8.11% for the first, 5.95% for the second.
